According to PubChem BioAssay (NCATS):
Results filed as inconclusive are left out. The source made the active and inactive calls. Calls follow the shape of the dose curve; as a rule, active = well fitted curve in the direction sought with a large enough effect; inconclusive = small, poorly fitted or top-dose-only effect, or another doubt; inactive = no such curve, though single readings can be large; an effect the other way counts as inactive or inconclusive.

Experiments:
[1] = target: Ubiquitin carboxyl-terminal hydrolase 1 (Homo sapiens) (UniProt O94782); assay: Inhibitors of USP1/UAF1: Pilot qHTS (AID 504865);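 also: rhodamine fluorescence freed from ubiquitin-rhodamine substrate followed over time; top concentration of the series differs between compounds; % is scaled to controls: 0 for no effect and ±100 for the full control effect; nearly all actives have a fitted effect of over 35% in size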
Sequence of Ubiquitin carboxyl-terminal hydrolase 1 (Homo sapiens) (O94782 whole entry, looked up): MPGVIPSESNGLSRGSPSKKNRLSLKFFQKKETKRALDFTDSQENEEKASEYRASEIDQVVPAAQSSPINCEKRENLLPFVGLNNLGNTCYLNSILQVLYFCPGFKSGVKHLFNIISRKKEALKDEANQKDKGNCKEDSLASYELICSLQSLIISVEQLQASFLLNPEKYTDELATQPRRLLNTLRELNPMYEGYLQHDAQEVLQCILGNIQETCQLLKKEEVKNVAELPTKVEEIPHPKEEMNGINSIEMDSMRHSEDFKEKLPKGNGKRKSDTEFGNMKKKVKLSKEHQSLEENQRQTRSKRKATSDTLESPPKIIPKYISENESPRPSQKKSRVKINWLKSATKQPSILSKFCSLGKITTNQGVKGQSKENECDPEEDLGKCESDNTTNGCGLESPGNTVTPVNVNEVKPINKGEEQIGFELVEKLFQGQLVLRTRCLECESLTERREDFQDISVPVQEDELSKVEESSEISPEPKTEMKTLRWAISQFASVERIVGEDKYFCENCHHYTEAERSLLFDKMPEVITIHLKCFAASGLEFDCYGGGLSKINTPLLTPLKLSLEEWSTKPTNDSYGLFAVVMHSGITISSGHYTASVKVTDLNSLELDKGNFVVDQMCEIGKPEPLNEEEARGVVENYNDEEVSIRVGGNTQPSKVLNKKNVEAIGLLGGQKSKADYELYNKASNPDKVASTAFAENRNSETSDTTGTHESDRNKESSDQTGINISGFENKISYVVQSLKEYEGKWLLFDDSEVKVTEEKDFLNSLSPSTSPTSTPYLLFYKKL
How it was run: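 Deubiquitinase activity followed as kinetic rhodamine fluorescence release from 150 nM Ub-Rho. 1 nM USP1/UAF1 with compound, after 15 min room-temperature preincubation, in HEPES pH 7.8 buffer containing TCEP, EDTA, BSA and Tween-20.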

[2] = target: ATP-dependent 6-phosphofructokinase (Trypanosoma brucei brucei) (UniProt O15648); assay: qHTS Assay to Find Inhibitors of T. brucei phosphofructokinase: hit validation (AID 492961);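 also: luminescence reports ADP formed as PFK phosphorylates fructose-6-phosphate with ATP; % is scaled to controls: 0 for no effect and ±100 for the full control effect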
Sequence of ATP-dependent 6-phosphofructokinase (Trypanosoma brucei brucei) (O15648 whole entry, looked up): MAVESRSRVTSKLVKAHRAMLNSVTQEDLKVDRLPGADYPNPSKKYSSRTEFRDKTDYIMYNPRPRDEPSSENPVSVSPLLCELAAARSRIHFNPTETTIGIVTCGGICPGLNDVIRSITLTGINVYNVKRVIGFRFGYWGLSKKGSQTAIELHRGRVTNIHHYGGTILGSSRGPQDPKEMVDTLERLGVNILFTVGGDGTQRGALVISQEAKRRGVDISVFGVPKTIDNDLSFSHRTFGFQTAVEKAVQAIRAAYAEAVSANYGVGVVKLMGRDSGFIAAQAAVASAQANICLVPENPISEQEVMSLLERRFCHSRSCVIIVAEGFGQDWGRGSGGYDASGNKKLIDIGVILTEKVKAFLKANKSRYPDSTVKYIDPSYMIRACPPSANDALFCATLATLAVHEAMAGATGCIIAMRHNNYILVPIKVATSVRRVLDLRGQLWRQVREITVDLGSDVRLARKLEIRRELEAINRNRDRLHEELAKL
How it was run: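 Reaction: 0.1 M triethanolamine pH 8.0, 5 mM MgCl2, F6P 0.5 mM, ATP 0.1 mM, PFK 1.25 nM, 45 min RT. Read-out: ADP-Glo luminescence. Analysis: concentration-response fits, classed by r2 and efficacy.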

[3] = target: Luciferin 4-monooxygenase (Photinus pyralis) (UniProt P08659); assay: Biochemical firefly luciferase enzyme assay for NPC (AID 624030);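 also: purified P. pyralis luciferase at 10 nM with luciferin and ATP substrate; 0% = DMSO and -100% = full luciferase inhibition by PTC124 control; nearly all actives have a fitted effect of over 70% in size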
Sequence of Luciferin 4-monooxygenase (Photinus pyralis) (P08659 whole entry, looked up): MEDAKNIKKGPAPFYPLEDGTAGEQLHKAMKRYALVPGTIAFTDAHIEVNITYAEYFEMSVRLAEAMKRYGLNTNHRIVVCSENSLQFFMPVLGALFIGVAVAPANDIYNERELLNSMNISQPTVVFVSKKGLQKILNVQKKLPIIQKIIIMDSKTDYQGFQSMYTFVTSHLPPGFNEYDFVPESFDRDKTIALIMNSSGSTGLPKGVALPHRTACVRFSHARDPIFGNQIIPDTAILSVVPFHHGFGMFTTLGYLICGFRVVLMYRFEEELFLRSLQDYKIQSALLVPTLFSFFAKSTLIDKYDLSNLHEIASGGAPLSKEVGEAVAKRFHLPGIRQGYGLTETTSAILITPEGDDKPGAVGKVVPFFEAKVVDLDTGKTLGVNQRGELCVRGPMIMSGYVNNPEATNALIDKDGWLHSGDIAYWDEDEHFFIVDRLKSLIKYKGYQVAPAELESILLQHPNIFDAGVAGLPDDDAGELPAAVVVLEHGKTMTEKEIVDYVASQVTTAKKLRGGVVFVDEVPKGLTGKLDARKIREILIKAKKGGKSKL
How it was run: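 Counter-screen for direct inhibition of the luciferase enzyme by approved-drug library compounds, run at 10 nM enzyme in 50 mM Tris acetate (final). Luminescence was read within 5 min of enzyme-buffer addition and normalized to PTC124 versus DMSO (0%).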

[4] = qHTS profiling for inhibitors of Plasmodium falciparum proliferation (AID 504749);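 also: 0% = DMSO vehicle and full inhibition = artemisinin control; nearly all actives have a fitted effect of over 60% in size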; conditions: P. falciparum in erythrocytes, SYBR Green DNA, 72 h, at 28.7 µM (top of the series)
How it was run: (§1)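 Parasite proliferation within erythrocytes, 72 h exposure. Endpoint: SYBR Green I fluorescence after overnight lysis at room temperature. Controls: 0.29 uM artemisinin, DMSO.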

[5] = tested on: ATS189; assay: as above; conditions: P. falciparum in erythrocytes, SYBR Green DNA, 72 h; series mostly up to 28.7 µM
How it was run: as §1

[6] = tested on: C2A; assay: as above; conditions: P. falciparum in erythrocytes, SYBR Green DNA, 72 h; series mostly up to 28.7 µM
How it was run: as §1

[7] = tested on: CP191; assay: as above; conditions: P. falciparum in erythrocytes, SYBR Green DNA, 72 h; series mostly up to 28.7 µM
How it was run: as §1

[8] = tested on: CP192; assay: as above; conditions: P. falciparum in erythrocytes, SYBR Green DNA, 72 h; series mostly up to 28.7 µM
How it was run: as §1

[9] = tested on: CP201; assay: as above; conditions: P. falciparum in erythrocytes, SYBR Green DNA, 72 h; series mostly up to 28.7 µM
How it was run: as §1

[10] = tested on: CP215; assay: as above; conditions: P. falciparum in erythrocytes, SYBR Green DNA, 72 h; series mostly up to 28.7 µM
How it was run: as §1

[11] = tested on: CP237; assay: as above; conditions: P. falciparum in erythrocytes, SYBR Green DNA, 72 h; series mostly up to 28.7 µM
How it was run: as §1

[12] = tested on: CP238; assay: as above; conditions: P. falciparum in erythrocytes, SYBR Green DNA, 72 h; series mostly up to 28.7 µM
How it was run: as §1

[13] = tested on: CP268; assay: as above; conditions: P. falciparum in erythrocytes, SYBR Green DNA, 72 h; series mostly up to 28.7 µM
How it was run: as §1

[14] = tested on: CP269; assay: as above; conditions: P. falciparum in erythrocytes, SYBR Green DNA, 72 h; series mostly up to 28.7 µM
How it was run: as §1

[15] = tested on: CP286; assay: as above; conditions: P. falciparum in erythrocytes, SYBR Green DNA, 72 h; series mostly up to 28.7 µM
How it was run: as §1

[16] = tested on: CP325; assay: as above; conditions: P. falciparum in erythrocytes, SYBR Green DNA, 72 h; series mostly up to 28.7 µM
How it was run: as §1

[17] = tested on: CP329; assay: as above; conditions: P. falciparum in erythrocytes, SYBR Green DNA, 72 h; series mostly up to 28.7 µM
How it was run: as §1

[18] = tested on: FAB9; assay: as above; conditions: P. falciparum in erythrocytes, SYBR Green DNA, 72 h; series mostly up to 28.7 µM
How it was run: as §1

[19] = tested on: JCK; assay: as above; conditions: P. falciparum in erythrocytes, SYBR Green DNA, 72 h; series mostly up to 28.7 µM
How it was run: as §1

[20] = tested on: PC49; assay: as above; conditions: P. falciparum in erythrocytes, SYBR Green DNA, 72 h; series mostly up to 28.7 µM
How it was run: as §1

c1cc2cc(c1)C[n+]1ccc(c3ccccc31)NCc1ccc(cc1)CNc1cc[n+](c3ccccc13)C2
inactive: Potency [1]

Nc1nc(/C(=C/CC(=O)O)C(=O)NC2C(=O)N3C(C(=O)O)=CCSC23)cs1 (configuration not stated)
inactive: Potency [1]

CC12CCC3C4CCC(=O)C(O)=C4CCC3C1CCC2OC(=O)CCC1CCCC1 (configuration not stated)
inactive: outcome [2] | Potency [1] | Potency [3] | activity, negative = inhibition ([4]; parasite line A) -6.44% | activity, negative = inhibition ([4]; parasite line B) -4.5% | Potency [5] | Potency [6] | Potency [7] | Potency [8] | Potency [9] | Potency [10] | Potency [11] | Potency [12] | Potency [13] | Potency [14] | Potency [15] | Potency [16] | Potency [17] | Potency [18] | Potency [19] | Potency [20]

C[C@H](N)Cc1ccccc1
inactive: outcome [2] | Potency [1] | Potency [3] | activity, negative = inhibition ([4]; parasite line A) -1.91% | activity, negative = inhibition ([4]; parasite line B) -0.429% | Potency [5] | Potency [6] | Potency [7] | Potency [8] | Potency [9] | Potency [10] | Potency [11] | Potency [12] | Potency [13] | Potency [14] | Potency [15] | Potency [16] | Potency [17] | Potency [18] | Potency [19] | Potency [20]

CCCCCC(O)C1C(=O)OC(C)C(O)\C=C/C=C\C=C/C=C\C=C(\C)C(O)C(O)C(O)CC(O)CC(O)CC(O)CC(O)CC1O (configuration not stated)
inactive: outcome [2] | Potency [1] | Potency [3] | activity, negative = inhibition ([4]; parasite line A) 11.9% | activity, negative = inhibition ([4]; parasite line B) -8.14% | Potency [5] | Potency [6] | Potency [7] | Potency [8] | Potency [9] | Potency [10] | Potency [11] | Potency [12] | Potency [13] | Potency [14] | Potency [15] | Potency [16] | Potency [17] | Potency [18] | Potency [19] | Potency [20]

Cc1cc(C)cc(C(=O)OC2CC3CCC(C2)N3C)c1 (configuration not stated)
inactive: outcome [2] | Potency [1] | Potency [3] | activity, negative = inhibition ([4]; parasite line A) -5.04% | activity, negative = inhibition ([4]; parasite line B) 8.93% | Potency [5] | Potency [6] | Potency [7] | Potency [8] | Potency [9] | Potency [10] | Potency [11] | Potency [12] | Potency [13] | Potency [14] | Potency [15] | Potency [16] | Potency [17] | Potency [18] | Potency [19] | Potency [20]

C#C[C@]1(O)CC[C@H]2[C@@H]3CCC4=CC(=O)CCC4(C)[C@H]3CCC21C (some centres not stated)
inactive: outcome [2] | Potency [3] | activity, negative = inhibition ([4]; parasite line A) -6.98% | activity, negative = inhibition ([4]; parasite line B) 2.88% | Potency [5] | Potency [6] | Potency [7] | Potency [8] | Potency [9] | Potency [10] | Potency [11] | Potency [12] | Potency [13] | Potency [14] | Potency [15] | Potency [16] | Potency [17] | Potency [18] | Potency [19] | Potency [20]

CCC1NC(=O)C(NC(=O)c2ncccc2O)C(C)OC(=O)C(c2ccccc2)NC(=O)C2CC(=O)CCN2C(=O)C(Cc2ccccc2)N(C)C(=O)C2CCCN2C1=O (configuration not stated)
inactive: outcome [2]

C=CC[C@]1(O)CCC2C3CCC4=CCCCC4C3CCC21C (some centres not stated)
inactive: outcome [2] | Potency [3] | activity, negative = inhibition ([4]; parasite line A) -16.3% | activity, negative = inhibition ([4]; parasite line B) -3.62% | Potency [5] | Potency [6] | Potency [7] | Potency [8] | Potency [9] | Potency [10] | Potency [11] | Potency [12] | Potency [13] | Potency [14] | Potency [15] | Potency [16] | Potency [17] | Potency [18] | Potency [19] | Potency [20]

CC(C)C[C@H](NC(=O)[C@@H](Cc1c[nH]c2ccccc12)NC(=O)[C@@H](Cc1ccc(O)cc1)NC(=O)[C@@H](CO)NC(=O)[C@@H](Cc1c[nH]c2ccccc12)NC(=O)C(Cc1cnc[nH]1)NC(=O)C1CCC(=O)N1)C(=O)N[C@@H](CCCN=C(N)N)C(=O)N1CCC[C@@H]1C(=O)NCC(N)=O (some centres not stated)
inactive: outcome [2]

CN1C2CCC1C(C(=O)O)C(OC(=O)c1ccccc1)C2 (configuration not stated)
inactive: outcome [2] | Potency [1] | Potency [3] | activity, negative = inhibition ([4]; parasite line A) 9.89% | activity, negative = inhibition ([4]; parasite line B) 6.56% | Potency [5] | Potency [6] | Potency [7] | Potency [8] | Potency [9] | Potency [10] | Potency [11] | Potency [12] | Potency [13] | Potency [14] | Potency [15] | Potency [16] | Potency [17] | Potency [18] | Potency [19] | Potency [20]

CCNC(=O)[C@@H]1CCCN1C(=O)[C@H](CCCN=C(N)N)NC(=O)[C@H](CC(C)C)NC(=O)[C@@H](Cc1c[nH]c2ccccc12)NC(=O)[C@H](Cc1ccc(O)cc1)NC(=O)[C@H](CO)NC(=O)[C@H](Cc1c[nH]c2ccccc12)NC(=O)[C@H](Cc1cnc[nH]1)NC(=O)[C@@H]1CCC(=O)N1
inactive: outcome [2]

Nc1nc(O)c(-c2ccccc2)o1
inactive: outcome [2] | Potency [1] | Potency [3] | activity, negative = inhibition ([4]; parasite line A) 12.1% | activity, negative = inhibition ([4]; parasite line B) 6.38% | Potency [5] | Potency [6] | Potency [7] | Potency [8] | Potency [9] | Potency [10] | Potency [11] | Potency [12] | Potency [13] | Potency [14] | Potency [15] | Potency [16] | Potency [17] | Potency [18] | Potency [19] | Potency [20]

OC[C@@H](O)[C@H]1O[C@@H]2OC(C(Cl)(Cl)Cl)O[C@H]2[C@H]1O (some centres not stated)
inactive: outcome [2] | Potency [1] | Potency [3] | activity, negative = inhibition ([4]; parasite line A) 8.29% | activity, negative = inhibition ([4]; parasite line B) 19.1% | Potency [5] | Potency [6] | Potency [7] | Potency [8] | Potency [9] | Potency [10] | Potency [11] | Potency [12] | Potency [13] | Potency [14] | Potency [15] | Potency [16] | Potency [17] | Potency [18] | Potency [19] | Potency [20]
